Consider 36 compounds from PubChem BioAssay AID1345085 (National Center for Advancing Translational Sciences (NCATS), 2018).

Inconclusive results are not listed. Calls of active or inactive are those of the source. Calls follow the shape of the dose curve; as a rule, active = well fitted cell-killing curve with a large enough effect; inconclusive = small, poorly fitted or top-dose-only effect, or effect the other way; inactive = no such curve, though single readings can be large or run the other way.
Potency is read from the fitted curve at half-maximal effect.

The experiment has as its system HeLa. Kind of experiment: Confirmatory qHTS for gynecologic anti-cancer compounds from libraries of approved drugs and bioactive compounds. Also: nearly all actives have a fitted effect of over 55% in size. The following applies: gynecologic cancer cell panel viability, ATPlite luminescence, 48 h; series mostly up to 57.6 µM. In outline: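 Cells (1,000/well) plated 16 h, then exposed 48 h at 37 °C to 11 concentrations (1:3) from 57.5 uM to 0.977 nM. Viability by ATPlite luminescence after 15 min; IC50 derived, with HEK 293T used for selectivity index.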
On the technique in general: In qHTS, concentration-response curves come from the screen itself.
Take `NC1(c2ccc(-c3nc4ccn5c(=O)[nH]nc5c4cc3-c3ccccc3)cc2)CCC1`: the Potency result is “inactive”.

On to `COc1cc2c(Oc3ccc(-c4cnc(Nc5ccc(F)cc5)n(C)c4=O)cc3F)ccnc2cc1OCCCN1CCOCC1`, for which the Potency is 21.7 µM (active).

On to `CCc1c2c(nc3ccc(OC(=O)N4CCC(N5CCCCC5)CC4)cc13)-c1cc3c(c(=O)n1C2)COC(=O)[C@]3(O)CC`, for which the Potency entry was “inactive”.

Consider `C#C[C@]1(O)CC[C@H]2[C@@H]3CCC4=CC(=O)CC[C@@H]4[C@H]3CC[C@@]21CC`, for which the Potency was 3.85 µM (active).

Turning to `NCCOc1cc(C(=O)Nc2cc(OCCN)c3ccccc3n2)nc(C(=O)Nc2cc(OCCN)c3ccccc3n2)c1`, the Potency is 19.3 µM (active).

For the compound `Cn1cc(-c2ccc3ncc(Cc4ccc5ncccc5c4)n3n2)cn1`, the Potency entry was “inactive”.

Take `CCCCc1oc2ccccc2c1C(=O)c1cc(I)c(OCCN(CC)CC)c(I)c1`: the Potency was 50.1 µM (active).

With `Cc1cc(Nc2cc(N3CCN(C)CC3)nc(Sc3ccc(NC(=O)C4CC4)cc3)n2)n[nH]1`, the Potency is 1.09 µM (active).

Consider `Cc1nc(NC(=O)N2CCCC2C(N)=O)sc1-c1ccnc(C(C)(C)C(F)(F)F)c1` (stereo unspecified), for which the Potency was 19.3 µM (active).

For the compound `Cc1cc(C(C)Nc2ccccc2C(=O)O)c2nc(N3CCOCC3)cc(=O)n2c1` (stereo unspecified), the Potency is 17.2 µM (active).

Turning to `CC[C@]1(O)C[C@H]2CN(CCc3c([nH]c4ccccc34)[C@@](C(=O)OC)(c3cc4c(cc3OC)N(C=O)[C@H]3[C@@](O)(C(=O)OC)[C@H](OC(C)=O)[C@]5(CC)C=CCN6CC[C@]43[C@@H]65)C2)C1`, the Potency is 0.273 µM (active).

`Cc1nc2ccc(CN(C)c3ccc(C(=O)NC(CCC(=O)O)C(=O)O)s3)cc2c(=O)[nH]1` (stereo unspecified): the Potency was 0.0544 µM (active).

Consider `CC1=C(/C=C/C(C)=C/C=C/C(C)=C/C(=O)Nc2ccc(O)cc2)C(C)(C)CCC1`, for which the Potency is 24.3 µM (active).

Take `Cc1nc(N)sc1-c1ccnc(Nc2ccc(N3CCOCC3)cc2)n1`: the Potency was 2.17 µM (active).

As to `Cn1cnc2c(F)c(Nc3ccc(Br)cc3Cl)c(C(=O)NOCCO)cc21`, the Potency entry is “inactive”.

Turning to `CC(C)Oc1ccc(C(=O)NC(CNC(=O)CN(C)C)Cc2ccc(-c3cn4cccc(C(C)O)c4n3)cc2)cc1Cl` (stereo unspecified), the Potency is 0.153 µM (active).

As for `CC(C)n1nc(-c2cc3cc(O)ccc3[nH]2)c2c(N)ncnc21`, the Potency was 5.44 µM (active).

For `Cc1[nH]c2ccccc2c1CCNCc1ccc(/C=C/C(=O)NO)cc1`, the Potency was 0.432 µM (active).

`COc1cc(N2CCC(N3CCN(C)CC3)CC2)ccc1Nc1ncc(Cl)c(Nc2ccccc2S(=O)(=O)C(C)C)n1`: the Potency was 0.769 µM (active).

`CC[C@@]1(O)C(=O)OCc2c1cc1n(c2=O)Cc2cc3cc(O)ccc3nc2-1`: the Potency was 0.968 µM (active).

Consider `Nc1nc(Cl)nc2c1ncn2C1OC(CO)C(O)C1F` (stereo unspecified), for which the Potency entry is “inactive”.

Turning to `CN(NC(=O)CC(=O)NN(C)C(=S)c1ccccc1)C(=S)c1ccccc1`, the Potency was 0.122 µM (active).

As for `CCN(CC)CCCC(C)Nc1ccnc2cc(Cl)ccc12` (stereo unspecified), the Potency result is “inactive”.

Take `CC(C)(C(=O)NCC(F)(F)C(F)(F)F)C(=O)NC1C(=O)Nc2ccccc2-c2ccccc21` (stereo unspecified): the Potency is 6.11 µM (active).

Take `Cc1ccc2nc(N)[nH]c(=O)c2c1Sc1ccncc1`: the Potency is 8.63 µM (active).

As to `CC(C)c1nn(-c2c(Cl)cccc2Cl)c2nc(Cc3ccc(OCCO)cc3)[nH]c(=O)c12`, the Potency was 0.122 µM (active).

For `CC(=O)OC12COC1CC(O)C1(C)C(=O)C(O)C3=C(C)C(OC(=O)C(O)C(NC(=O)OC(C)(C)C)c4ccccc4)CC(O)(C(OC(=O)c4ccccc4)C21)C3(C)C` (stereo unspecified), the Potency is 0.0097 µM (active).

As to `CN(C)C/C=C/C(=O)Nc1cc2c(Nc3ccc(F)c(Cl)c3)ncnc2cc1OC1CCOC1` (stereo unspecified), the Potency was 24.3 µM (active).

As to `O=C(Nc1cccnc1)N1CCC(Cc2cccc(Oc3ccc(C(F)(F)F)cn3)c2)CC1`, the Potency was 3.85 µM (active).

As for `CCCC(Nc1nc(-c2ccc(NC(=O)NCC)c(OC)c2)ncc1C)c1cccnc1` (stereo unspecified), the Potency was 0.153 µM (active).

For the compound `CC[C@@]1(O)C(=O)OCc2c1cc1n(c2=O)Cc2c-1nc1ccccc1c2/C=N/OC(C)(C)C`, the Potency was 7.69 µM (active).

For the compound `Nc1ccc(-c2ccc3ncc4ccc(=O)n(-c5cccc(C(F)(F)F)c5)c4c3c2)cn1`, the Potency is 0.385 µM (active).

As to `CC(C)C[C@H](NC(=O)[C@H](Cc1ccccc1)NC(=O)c1cnccn1)B(O)O`, the Potency was 6.11 µM (active).

As for `O=c1[nH]c(=O)n([C@H]2C[C@H](O)[C@@H](CO)O2)cc1F`, the Potency was 2.43 µM (active).

For the compound `CN1C2CCC1CC(OC(=O)[C@H](CO)c1ccccc1)C2` (stereo partly specified), the Potency result was “inactive”.

Take `CCN(CC)CCNC(=O)c1c(C)[nH]c(/C=C2\C(=O)Nc3ccc(F)cc32)c1C`: the Potency was 12.6 µM (active).
